Some test systems named below: HCT-15 colon; HT29 colon; SNB-75 CNS; SNB-19 CNS; U251 CNS; PC-3 prostate; SK-MEL-5 melanoma; UACC-62 melanoma; LOX IMVI melanoma; SK-MEL-28 melanoma; SK-MEL-2 melanoma; EKVX NSCLC; SN12C renal; UO-31 renal; TK-10 renal; ACHN renal; A498 renal; CCRF-CEM leukemia; MOLT-4 leukemia; SR leukemia.
Experiment in all cases: NCI-60 one-dose screen, 48 h (100 = growth as untreated, 0 = no growth, -100 = all killed)
Holding throughout (details): 10 µM unless noted

This is part of a sample that, as a whole, favours compounds with a hit. Of some 83,000 tested, about 20% had one in any assay.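 Compound tested at a single concentration for 48 hours in 96-well plates; a percent growth value below 10 was scored as active.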 Values without a mark were called inactive. Active and inactive are the calls of the source.

With `c1ccc(-c2n(Cc3ccc4ccccc4n3)cc[n+]2Cc2ccc3ccccc3c2)cc1`, the growth was 70.5% in the experiment on HCT-15 colon; -9.68% (active) in the experiment on HT29 colon; 3.74% (active) in the experiment with SNB-75 CNS; 9.86% (active) in the experiment with SNB-19 CNS; 8.14% (active) in the experiment with U251 CNS; 1.28% (active) with PC-3 prostate. Besides, the growth is -95.2% (active) in the experiment with SK-MEL-5 melanoma; -46.2% (active) in the experiment with UACC-62 melanoma; -25.9% (active) with LOX IMVI melanoma; 0.22% (active) with SK-MEL-28 melanoma; -27% (active) in the experiment on SK-MEL-2 melanoma; 38.4% with EKVX NSCLC. Also, the growth with SN12C renal is 4.45% (active); in the experiment with UO-31 renal, 54.6%; in the experiment with TK-10 renal it was -0.737% (active); in the experiment with ACHN renal it was 63.8%; in the experiment with A498 renal, -2.66% (active); in the experiment with CCRF-CEM leukemia it was 4.04% (active). In addition, the growth in the experiment on MOLT-4 leukemia is 2.42% (active); in the experiment on SR leukemia, -27.4% (active).

With `COc1ccc(-c2cs/c(=N\N=C\c3ccc(O)cc3O)n2/N=C/c2ccc(O)cc2O)cc1`, the growth is -53.1% (active) with HCT-15 colon; -29% (active) in the experiment with HT29 colon; 29.7% with SNB-75 CNS; 5.62% (active) in the experiment on SNB-19 CNS; -35.8% (active) with U251 CNS; -67.3% (active) in the experiment on PC-3 prostate. For the same compound, the growth in the experiment with SK-MEL-5 melanoma is -38.6% (active); with UACC-62 melanoma, -36.3% (active); in the experiment on LOX IMVI melanoma, -36% (active); with SK-MEL-28 melanoma, -22.9% (active); in the experiment with SK-MEL-2 melanoma, -28.4% (active); with EKVX NSCLC it was 7.59% (active). Besides, the growth in the experiment with SN12C renal was 4.01% (active); with UO-31 renal, -65% (active); in the experiment with TK-10 renal it was -31.3% (active); in the experiment with ACHN renal it was -34.3% (active); in the experiment on A498 renal, -6.11% (active); in the experiment on CCRF-CEM leukemia, 2.63% (active). For the same compound, the results for the growth in the experiment on MOLT-4 leukemia and in the experiment with SR leukemia were -35.3% (active) and 6.76% (active), respectively.

For `O=C(CCCC(=O)Nc1ccc(-n2nnc3cc(Cl)c(Cl)cc32)cc1)Nc1ccc(-n2nnc3cc(Cl)c(Cl)cc32)cc1`, the growth with HCT-15 colon is 74.1%; in the experiment on HT29 colon, 43.8%; in the experiment on SNB-75 CNS, 30.4%; in the experiment on SNB-19 CNS, 29.8%; in the experiment with U251 CNS it was 28.7%; in the experiment with PC-3 prostate, 19.4%. The growth with SK-MEL-5 melanoma was 42.2%; with UACC-62 melanoma it was 30.8%; in the experiment on LOX IMVI melanoma it was 50.9%; in the experiment with SK-MEL-28 melanoma it was 57.9%; in the experiment on SK-MEL-2 melanoma, 53.8%; in the experiment on EKVX NSCLC, 64.4%. In addition, the growth was 40.5% with SN12C renal; 79.8% with UO-31 renal; 84% in the experiment on TK-10 renal; 66.2% in the experiment with ACHN renal; 36.5% with A498 renal; 77.6% with CCRF-CEM leukemia. Besides, the results for the growth in the experiment with MOLT-4 leukemia and with SR leukemia were 91.1% and 51.2%, respectively.

In the case of `CN(C)C(CNc1oc(-c2cccc3ccccc23)nc1C#N)c1ccco1` (stereo not given), the growth in the experiment on HCT-15 colon is 79.8%; in the experiment with HT29 colon, 72.1%; with SNB-75 CNS, 71.5%; in the experiment with SNB-19 CNS, 101%; in the experiment with U251 CNS, 80.4%; with PC-3 prostate it was 89.5%. Also, the growth in the experiment with SK-MEL-5 melanoma was 91.7%; in the experiment with UACC-62 melanoma it was 91.3%; with LOX IMVI melanoma, 95.8%; in the experiment with SK-MEL-28 melanoma, 96.3%; in the experiment on SK-MEL-2 melanoma it was 95.9%; in the experiment with EKVX NSCLC it was 85.1%. In addition, the growth with SN12C renal was 103%; in the experiment with UO-31 renal, 87.7%; in the experiment with TK-10 renal, 109%; in the experiment on ACHN renal, 90.6%; in the experiment with A498 renal, 107%; with CCRF-CEM leukemia it was 79.5%. Also, the growth in the experiment on MOLT-4 leukemia was 70.5%; in the experiment with SR leukemia, 69.5%.

With `NC(=N\N=C\c1ccccc1O)/C(N)=N/N=C/c1ccccc1O`, the growth in the experiment with HCT-15 colon was 66%; in the experiment with HT29 colon, 73.8%; with SNB-75 CNS it was 84.4%; with SNB-19 CNS, 84.4%; in the experiment on U251 CNS, 82.7%; with PC-3 prostate, 56.1%. Further, the growth in the experiment on SK-MEL-5 melanoma is 84.6%; in the experiment on UACC-62 melanoma, 68.9%; in the experiment on LOX IMVI melanoma it was 48.6%; in the experiment on SK-MEL-28 melanoma, 90.5%; in the experiment with SK-MEL-2 melanoma, 94.8%; in the experiment with EKVX NSCLC it was 88.5%. The growth in the experiment with SN12C renal is 90.8%; with UO-31 renal, 70.2%; in the experiment with TK-10 renal, 92.5%; in the experiment with ACHN renal, 74.9%; in the experiment on A498 renal it was 79%; with CCRF-CEM leukemia, 80.1%. Further, the growth with MOLT-4 leukemia was 68.3%; with SR leukemia it was 71.2%.

Turning to `COc1ccc(-c2cc(C(=O)N3N=C(c4ccc(N)cc4)CC3c3ccc(OC)cc3)c3cc(OC)ccc3n2)cc1` (stereo not given), the growth in the experiment with HCT-15 colon is 22.2%; in the experiment with HT29 colon it was 26.5%; in the experiment on SNB-75 CNS, 70.3%; in the experiment with SNB-19 CNS it was 58.1%; in the experiment with U251 CNS, 48.7%; in the experiment on PC-3 prostate, 42.5%. Further, the growth is 67.3% in the experiment on SK-MEL-5 melanoma; 40.4% in the experiment on UACC-62 melanoma; 41.3% in the experiment with LOX IMVI melanoma; 64.4% with SK-MEL-28 melanoma; 64.5% with SK-MEL-2 melanoma; 68.9% in the experiment with EKVX NSCLC. The growth in the experiment with SN12C renal is 61.8%; in the experiment on UO-31 renal it was 56.6%; in the experiment on TK-10 renal it was 93.8%; in the experiment with ACHN renal it was 54.5%; in the experiment with A498 renal it was 71.3%; in the experiment on CCRF-CEM leukemia, 63.3%. Further, the growth in the experiment on MOLT-4 leukemia is 54.5%; in the experiment on SR leukemia it was 19.4%.

On to `Cc1cnc(SCc2ccc(Cl)cc2Cl)nc1Nc1ccc(Cl)c(Cl)c1`, for which the growth in the experiment with HCT-15 colon is 99.8%; with HT29 colon, 85.1%; in the experiment with SNB-75 CNS, 85.4%; in the experiment on SNB-19 CNS, 96.7%; with U251 CNS it was 93.9%; with PC-3 prostate, 71.6%. Further, the growth in the experiment on SK-MEL-5 melanoma is 93.4%; in the experiment on UACC-62 melanoma, 53.4%; with LOX IMVI melanoma, 81.2%; in the experiment on SK-MEL-28 melanoma it was 111%; in the experiment on SK-MEL-2 melanoma, 87.9%; in the experiment with EKVX NSCLC it was 94.2%. The growth was 93% in the experiment with SN12C renal; 74.6% in the experiment with UO-31 renal; 100% with TK-10 renal; 96.4% in the experiment on ACHN renal; 85.7% with A498 renal; 85.6% in the experiment with CCRF-CEM leukemia. For the same compound, the growth is 59.5% with MOLT-4 leukemia and 72% in the experiment with SR leukemia.

For `CC(=O)c1c(OCC#N)ccc2c(C)cc(=O)oc12`, the growth in the experiment with HCT-15 colon is 102%; in the experiment on HT29 colon, 117%; in the experiment with SNB-75 CNS, 103%; in the experiment on SNB-19 CNS, 97.2%; in the experiment on U251 CNS, 94.9%; in the experiment with PC-3 prostate, 87.2%. Also, the growth was 104% in the experiment with SK-MEL-5 melanoma; 96.5% in the experiment with UACC-62 melanoma; 100% with LOX IMVI melanoma; 93% in the experiment on SK-MEL-28 melanoma; 95.6% in the experiment on SK-MEL-2 melanoma; 105% in the experiment with EKVX NSCLC. In addition, the growth in the experiment with SN12C renal is 102%; in the experiment with UO-31 renal, 114%; in the experiment with TK-10 renal, 118%; in the experiment on ACHN renal, 99.8%; with A498 renal it was 101%; in the experiment with CCRF-CEM leukemia, 105%. The growth was 101% in the experiment with MOLT-4 leukemia and 87.1% in the experiment with SR leukemia.

(Values after PubChem BioAssay (NCI).)
